Reference: PubChem BioAssay (NCATS)
Records with an inconclusive call do not appear. Entries that show only a call come without a potency. Calls of active or inactive are those of the source. Calls follow the shape of the dose curve; as a rule, active = well fitted inhibition curve with a large enough effect; inconclusive = small, poorly fitted or top-dose-only effect; inactive = flat fitted curve, though single readings scatter.

These compounds were tested against Calcium and integrin-binding protein 1 (Homo sapiens) (UniProt Q99828) (assay: Primary qHTS for Identification of Calcium Integrin Binding Protein 1 (CIB1) Competitor (AID 1508620;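 also: GST tagged CIB1 binding a fluorescein labelled alphaIIb integrin peptide tracer; top concentration of the series differs between compounds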)). Conditions: CIB1-GST / FITC-alphaIIb peptide fluorescence polarization; series mostly up to 114 µM.
Sequence of Calcium and integrin-binding protein 1 (Homo sapiens) (Q99828 whole entry, looked up): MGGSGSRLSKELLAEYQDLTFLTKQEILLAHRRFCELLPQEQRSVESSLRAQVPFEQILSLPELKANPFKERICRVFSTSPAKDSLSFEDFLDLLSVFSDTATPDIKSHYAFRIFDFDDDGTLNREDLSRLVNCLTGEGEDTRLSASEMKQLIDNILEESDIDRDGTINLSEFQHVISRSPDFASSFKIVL
Outline: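 CIB1-GST (1 uM final) and compound incubated 15 min at room temperature before adding FITC-alphaIIb peptide tracer (100 nM final). Competition for binding read by fluorescence polarization (ex 480, em 540) after another 15 min at room temperature.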

Q: With `COc1cc2nc(Nc3ccccc3)nc(NC3CC3)c2cc1OC` as the compound, how does the Potency read?
A: The Potency was “inactive”.

Q: With `Cc1noc(C)c1-c1ccc2ncnc(NCC3CCN(C)CC3)c2c1` as the compound, how does the Potency read?
A: The Potency was “inactive”.

Q: For `COc1cccc(C2=Nn3c(nnc3-c3cc(OC)ccc3OC)SC2)c1`, which Potency is on record?
A: Its Potency is “inactive”.

Q: How did the Potency turn out when `O=C(Nc1ncc(-c2ccccc2)s1)c1ccc(-c2cccc([N+](=O)[O-])c2)o1` was run?
A: Its Potency is “inactive”.

Q: With `O=C(CSc1nnc(-c2cccc(S(=O)(=O)N3CCCC3)c2)n1-c1ccccc1)Nc1ccccc1` as the compound, how does the Potency read?
A: Its Potency is “inactive”.

Q: Which Potency does the source give for `O=C1NS(=O)(=O)C(c2ccccc2)C1c1ccccc1` (centres undefined) here?
A: The Potency was “inactive”.

Q: `Cc1nc(NCc2ccc(-c3ccnc(C(F)(F)F)c3)cc2)c2ccccc2n1` was tested. Which Potency did it give?
A: Its Potency is “inactive”.

Q: Which Potency does the source give for `O=C(NCCCCc1ccccc1)C1CCN(c2nc(-c3ccc(Br)cc3)cs2)CC1` here?
A: Its Potency is “inactive”.

Q: For `O=C(Cn1nc(-c2ccc(OC(F)(F)F)cc2)ccc1=O)NCCc1ccccc1`, which Potency is on record?
A: The Potency was “inactive”.

Q: `Fc1ccc(CNc2nc(-c3ccccc3C(F)(F)F)nc3ccccc23)cc1` was tested. Which Potency did it give?
A: The Potency was “inactive”.

Q: `O=C(Cn1nc(-c2ccccc2)ccc1=O)NCCc1ccccc1` was tested. Which Potency did it give?
A: Its Potency is “inactive”.

Q: For `O=C(Nc1ccc(-c2cccnc2)nc1)c1cccs1`, which Potency is on record?
A: The Potency was “inactive”.

Q: For `CCOc1cc(CCNC(=O)c2cc3sccc3n2Cc2ccccc2)cc(F)c1OCC`, which Potency is on record?
A: Its Potency is “inactive”.

Q: How did the Potency turn out when `Cc1cc(C)nc(NC(=S)N2CCN(c3ccc4c(c3)OCO4)CC2)c1` was run?
A: The Potency was “inactive”.

Q: For `Oc1c(CN2CCCCC2)cc(COCc2ccccc2)c2cccnc12`, which Potency is on record?
A: The Potency was “inactive”.

Q: How did the Potency turn out when `CC(=O)Nc1sc2c(c1C(=O)O)CCNC2` was run?
A: Its Potency is “inactive”.

Q: `FC(F)(F)c1ccccc1-c1nc(NCc2ccc(Br)cc2)c2ccccc2n1` was tested. Which Potency did it give?
A: Its Potency is “inactive”.

Q: How did the Potency turn out when `O=C(NCc1nnc(C(=O)Nc2ccc(C(F)(F)F)cc2Cl)o1)c1ccccc1` was run?
A: The Potency was “inactive”.

Q: `c1cncc(CNc2ncnc3ccc(-c4ccco4)cc23)c1` was tested. Which Potency did it give?
A: The Potency was “inactive”.

Q: With `COc1ccc(C2=Nn3c(nnc3-c3ccc(OC)c(OC)c3)SC2)cc1` as the compound, how does the Potency read?
A: Its Potency is “inactive”.

Q: Which Potency does the source give for `CC(C)N1Cc2ccc(Nc3nn4c(=O)c5ccccc5nc4s3)cc2C1` here?
A: The Potency was “inactive”.

Q: With `O=C(Cc1nnc(CNC(=O)c2ccccc2)o1)Nc1cc(C(F)(F)F)ccc1Cl` as the compound, how does the Potency read?
A: The Potency was “inactive”.

Q: With `C=Cc1cc(F)c(S(=O)(=O)N2CCN(S(=O)(=O)c3ccc4c(c3)OCCO4)CC2)cc1F` as the compound, how does the Potency read?
A: Its Potency is “inactive”.

Q: For `COc1cccc(CN2C(=O)c3ccccc3NC2c2ccc(OC)c(COc3ccc(NC(C)=O)cc3)c2)c1` (centres undefined), which Potency is on record?
A: The Potency was “inactive”.

Q: Which Potency does the source give for `O=C(Nc1ccc(Cl)c(Cl)c1)N1CCN(c2ccncc2)CC1` here?
A: The Potency was “inactive”.

Q: For `COc1cc(F)c(S(=O)(=O)N2CCN(S(=O)(=O)c3cccc(NC(C)=O)c3)CC2)c(F)c1`, which Potency is on record?
A: The Potency was “inactive”.

Q: With `COc1ccc([S+](=O)([O-])N2CCCN([S+](=O)([O-])c3ccc(OC)c(NC(C)=O)c3)CC2)cc1NC(C)=O` as the compound, how does the Potency read?
A: The Potency was “inactive”.

Q: Which Potency does the source give for `O=C1Cc2cc(S(=O)(=O)N3CCN(c4cccc(C(F)(F)F)c4)CC3)ccc2N1` here?
A: The Potency was “inactive”.

Q: `CCNC(=O)c1ccc(-c2ccc3ncnc(NCc4nccs4)c3c2)o1` was tested. Which Potency did it give?
A: Its Potency is “inactive”.

Q: For `O=[S+]([O-])(c1ccc2c(c1)OCCO2)N1CCN([S+](=O)([O-])c2cc(Cl)ccc2F)CC1`, which Potency is on record?
A: The Potency was “inactive”.

Q: How did the Potency turn out when `NC(=O)c1ccccc1C[C@H](C(=O)O)N1C(=O)c2ccc(C(=O)O)cc2C1=O` was run?
A: The Potency was “inactive”.

Q: With `Cn1c2ccsc2c2ncn(Cc3ccc(F)cc3)c(=O)c21` as the compound, how does the Potency read?
A: The Potency was “inactive”.

Q: `O=C(c1ccccc1O)N(Cc1ccco1)Cc1ccco1` was tested. Which Potency did it give?
A: Its Potency is “inactive”.

Q: Which Potency does the source give for `Cc1nnc(-c2cnn(C)c2N)n1CCCn1cccc1` here?
A: Its Potency is “inactive”.

Q: Which Potency does the source give for `O=c1c2ccccc2nc2sc(Nc3cccc(N4CCNCC4)c3)nn12` here?
A: Its Potency is “inactive”.

Q: With `Cc1ccccc1C(=O)N1CCc2cc(-c3nc(NC(=O)Cc4ccc5c(c4)OCCO5)sc3C)ccc21` as the compound, how does the Potency read?
A: Its Potency is “inactive”.

Q: With `O=C(Nc1ccc(-c2nc3ccccc3[nH]2)cc1)c1ccc(C(F)(F)F)cc1` as the compound, how does the Potency read?
A: The Potency was “inactive”.

Q: `CC(C)Nc1cccc(S(=O)(=O)N2CCCN(S(=O)(=O)c3ccc4c(c3)OCCO4)CC2)c1` was tested. Which Potency did it give?
A: Its Potency is “inactive”.

Q: Which Potency does the source give for `Cc1cc(N[S+](=O)([O-])c2ccc(NC(=O)Cc3ccc(F)c(F)c3)cc2)no1` here?
A: Its Potency is “inactive”.
